{"source": "PubChem BioAssay (NCI)", "key": {"[1]": {"experiment": "NCI Yeast Anticancer Drug Screen. Data for the rad52 strain (AID 147);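 note: 0% = growth of vehicle-treated control cultures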", "settings": "S. cerevisiae rad52 mutant growth inhibition, active compounds read high", "in_short": "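Measured: yeast growth inhibition. System: strain with a defined DNA damage repair alteration. Reference: vehicle-treated control cultures.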"}, "[2]": {"experiment": "NCI Yeast Anticancer Drug Screen. Data for the wt1 strain (AID 149);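 note: 0% = growth of vehicle-treated wt1 cultures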", "settings": "S. cerevisiae wt1 strain (SPY 50644) growth inhibition, active compounds read high", "in_short": "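Growth inhibition read against vehicle controls after compound exposure of the wt1 yeast strain.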"}, "[3]": {"experiment": "NCI Yeast Anticancer Drug Screen. Data for the rad50EPP+ strain (AID 151);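 note: 0% = growth of vehicle-treated control cultures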", "settings": "S. cerevisiae rad50 mutant strain, active compounds read high", "in_short": "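One strain with a rad50 alteration (rad50EPP+) was compound-treated, its growth then compared to that of vehicle controls.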"}, "[4]": {"experiment": "NCI Yeast Anticancer Drug Screen. Data for the mgt1 strain (AID 153)", "settings": "S. cerevisiae mgt1 mutant growth inhibition, active compounds read high", "in_short": "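After exposure of the mgt1 yeast mutant to compound, growth was measured and reported as inhibition compared with vehicle controls.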"}, "[5]": {"experiment": "NCI Yeast Anticancer Drug Screen. Data for the rad50 strain (AID 155);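 note: 0% = growth of vehicle-only cultures of the same strain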", "settings": "S. cerevisiae rad50 strain growth inhibition, active compounds read high", "in_short": "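Readout: growth inhibition relative to vehicle-treated cultures. Compound exposure was carried out in a genetically defined yeast strain deficient in DNA damage repair.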"}, "[6]": {"experiment": "NCI Yeast Anticancer Drug Screen. Data for the mec2-1 strain (AID 157)", "settings": "S. cerevisiae mec2-1 strain, active compounds read high", "in_short": "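Test agents were screened against the mec2-1 yeast strain, with defined DNA repair or cell cycle alteration. Growth was scored as inhibition against vehicle-only controls.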"}, "[7]": {"experiment": "NCI Yeast Anticancer Drug Screen. Data for the sgs1 mgt1 strain (AID 161);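 note: 0% = growth of cultures given vehicle only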", "settings": "S. cerevisiae sgs1 mgt1 strain, active compounds read high", "in_short": "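Read-out: growth inhibition vs vehicle controls. Cells: mutant yeast strain deficient in DNA damage repair.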"}, "[8]": {"experiment": "NCI Yeast Anticancer Drug Screen. Data for the CLN2oe strain (AID 163);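 note: 0% = growth of vehicle-only control cultures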", "settings": "S. cerevisiae CLN2oe strain, active compounds read high", "in_short": "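Here, growth inhibition in a cell-cycle-altered yeast strain after compound exposure was quantified against vehicle control growth.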"}, "[9]": {"experiment": "NCI Yeast Anticancer Drug Screen. Data for the cln2 rad14 strain (AID 165);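 note: 0% = growth equal to vehicle treated cultures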", "settings": "S. cerevisiae cln2 rad14 strain, active compounds read high", "in_short": "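Growth of compound-exposed yeast (cln2 rad14 genotype) measured and expressed as inhibition relative to vehicle.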"}, "[10]": {"experiment": "NCI Yeast Anticancer Drug Screen. Data for the bub3 strain (AID 167)", "settings": "S. cerevisiae bub3 mutant strain, active compounds read high", "in_short": "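Readout: yeast growth inhibition, expressed relative to vehicle-only wells. The test organism is a mutant strain from a panel with lesions in DNA repair or checkpoint genes.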"}, "[11]": {"experiment": "NCI Yeast Anticancer Drug Screen. Data for the wt2 strain (AID 169);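 note: 0% = growth of vehicle-treated yeast cultures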", "settings": "S. cerevisiae wt2 strain growth inhibition, active compounds read high", "in_short": "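Genetically defined yeast strains from a DNA-repair/cell-cycle panel were used. Compound-exposed yeast growth was measured, and the inhibition was calculated relative to vehicle treatment.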"}, "[12]": {"experiment": "NCI Yeast Anticancer Drug Screen. Data for the mlh1 strain (AID 171);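 note: 0% = growth of vehicle-treated control cultures of the same strain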", "settings": "S. cerevisiae mlh1 strain growth inhibition, active compounds read high", "in_short": "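Here the genetically defined yeast mutant is grown with each compound, and the extent to which its growth falls below that of vehicle-exposed cells is reported.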"}, "[13]": {"experiment": "NCI Yeast Anticancer Drug Screen. Data for the sgs1 strain (AID 173);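 note: 0% = growth of vehicle-only control cultures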", "settings": "S. cerevisiae sgs1 mutant, active compounds read high", "in_short": "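Relative growth inhibition, referenced to vehicle, was determined in a yeast strain with a defined alteration affecting DNA damage repair or cell cycle control after compound exposure.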"}, "[14]": {"experiment": "NCI Yeast Anticancer Drug Screen. Data for the mlh1 rad18 strain (AID 175)", "settings": "S. cerevisiae mlh1 rad18 strain growth inhibition, active compounds read high", "in_short": "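In this whole-cell yeast screen, a strain with altered DNA damage repair is challenged with compound, and its growth is measured against matched vehicle-treated controls.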"}, "[15]": {"experiment": "NCI Yeast Anticancer Drug Screen. Data for the rad18 strain (AID 177)", "settings": "S. cerevisiae rad18 mutant growth inhibition, active compounds read high", "in_short": "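Screen uses a yeast strain with a defined lesion in DNA damage repair; compound effect is read as loss of growth compared to untreated vehicle cultures.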"}, "[16]": {"settings": "at 5.0 µM (retest, dose inferred, filed as 0.5)"}, "[17]": {"settings": "at 50.0 µM (retest, dose inferred, filed as 5.0)"}}, "note": "Compounds without any hit were thinned out: in the full panel of roughly 79,000, 15% have a hit. Values without a mark were called inactive. The source made the active and inactive calls. Cut-off read from the data, not from the text of the source: active = growth inhibition above about 70%; inactive = the rest.", "data": [{"smiles": "CCOP(=O)(CC(C)P(=O)(OCC)OCC)OCC.C[CH2][Sn]([Cl])([Cl])[CH2]C", "note": "(stereo not drawn)", "values": [{"measurement": "growth inhibition", "setting": "[1]; at 1.2 µM", "result": -4, "unit": "%"}, {"measurement": "growth inhibition", "setting": "[1]; at 3.7 µM", "result": -1, "unit": "%"}, {"measurement": "growth inhibition", "setting": "[1]; at 11.0 µM", "result": 19, "unit": "%"}, {"measurement": "growth inhibition", "setting": "[1]; at 33.0 µM", "result": "79% (active)"}, {"measurement": "growth inhibition", "setting": "[1]; at 100.0 µM", "result": "94% (active)"}, {"measurement": "growth inhibition", "setting": "[2]; at 1.2 µM", "result": 0, "unit": "%"}, {"measurement": "growth inhibition", "setting": "[2]; at 3.7 µM", "result": 3, "unit": "%"}, {"measurement": "growth inhibition", "setting": "[2]; at 11.0 µM", "result": 12, "unit": "%"}, {"measurement": "growth inhibition", "setting": "[2]; at 33.0 µM", "result": "76% (active)"}, {"measurement": "growth inhibition", "setting": "[2]; at 100.0 µM", "result": "93% (active)"}, {"measurement": "growth inhibition", "setting": "[3]; at 1.2 µM", "result": -1, "unit": "%"}, {"measurement": "growth inhibition", "setting": "[3]; at 3.7 µM", "result": 1, "unit": "%"}, {"measurement": "growth inhibition", "setting": "[3]; at 11.0 µM", "result": 5, "unit": "%"}, {"measurement": "growth inhibition", "setting": "[3]; at 33.0 µM", "result": 4, "unit": "%"}, {"measurement": "growth inhibition", "setting": "[3]; at 100.0 µM", "result": 4, "unit": "%"}, {"measurement": "growth inhibition", "setting": "[4]; at 1.2 µM", "result": -3, "unit": "%"}, {"measurement": "growth inhibition", "setting": "[4]; at 3.7 µM", "result": -1, "unit": "%"}, {"measurement": "growth inhibition", "setting": "[4]; at 11.0 µM", "result": 4, "unit": "%"}, {"measurement": "growth inhibition", "setting": "[4]; at 33.0 µM", "result": 67, "unit": "%"}, {"measurement": "growth inhibition", "setting": "[4]; at 100.0 µM", "result": "95% (active)"}, {"measurement": "growth inhibition", "setting": "[5]; at 1.2 µM", "result": -7, "unit": "%"}, {"measurement": "growth inhibition", "setting": "[5]; at 3.7 µM", "result": -15, "unit": "%"}, {"measurement": "growth inhibition", "setting": "[5]; [16]", "result": 16, "unit": "%"}, {"measurement": "growth inhibition", "setting": "[5]; at 11.0 µM", "result": -2, "unit": "%"}, {"measurement": "growth inhibition", "setting": "[5]; at 33.0 µM", "result": "71% (active)"}, {"measurement": "growth inhibition", "setting": "[5]; [17]", "result": 14, "unit": "%"}, {"measurement": "growth inhibition", "setting": "[5]; at 50.0 µM", "result": "82.7% (active)"}, {"measurement": "growth inhibition", "setting": "[5]; at 100.0 µM", "result": "92% (active)"}, {"measurement": "growth inhibition", "setting": "[6]; at 1.2 µM", "result": 1, "unit": "%"}, {"measurement": "growth inhibition", "setting": "[6]; at 3.7 µM", "result": 4, "unit": "%"}, {"measurement": "growth inhibition", "setting": "[6]; [16]", "result": 1, "unit": "%"}, {"measurement": "growth inhibition", "setting": "[6]; at 11.0 µM", "result": 14, "unit": "%"}, {"measurement": "growth inhibition", "setting": "[6]; at 33.0 µM", "result": 69, "unit": "%"}, {"measurement": "growth inhibition", "setting": "[6]; [17]", "result": 18, "unit": "%"}, {"measurement": "growth inhibition", "setting": "[6]; at 50.0 µM", "result": "85.4% (active)"}, {"measurement": "growth inhibition", "setting": "[6]; at 100.0 µM", "result": "93% (active)"}, {"measurement": "growth inhibition", "setting": "[7]; [16]", "result": 11, "unit": "%"}, {"measurement": "growth inhibition", "setting": "[7]; [17]", "result": 4, "unit": "%"}, {"measurement": "growth inhibition", "setting": "[7]; at 50.0 µM", "result": 68.2, "unit": "%"}, {"measurement": "growth inhibition", "setting": "[8]; at 1.2 µM", "result": -6, "unit": "%"}, {"measurement": "growth inhibition", "setting": "[8]; at 3.7 µM", "result": -5, "unit": "%"}, {"measurement": "growth inhibition", "setting": "[8]; at 11.0 µM", "result": 7, "unit": "%"}, {"measurement": "growth inhibition", "setting": "[8]; at 33.0 µM", "result": "72% (active)"}, {"measurement": "growth inhibition", "setting": "[8]; at 100.0 µM", "result": "93% (active)"}, {"measurement": "growth inhibition", "setting": "[9]; [16]", "result": 6, "unit": "%"}, {"measurement": "growth inhibition", "setting": "[9]; [17]", "result": 52, "unit": "%"}, {"measurement": "growth inhibition", "setting": "[9]; at 50.0 µM", "result": 50.1, "unit": "%"}, {"measurement": "growth inhibition", "setting": "[10]; at 1.2 µM", "result": -2, "unit": "%"}, {"measurement": "growth inhibition", "setting": "[10]; at 3.7 µM", "result": 1, "unit": "%"}, {"measurement": "growth inhibition", "setting": "[10]; [16]", "result": -9, "unit": "%"}, {"measurement": "growth inhibition", "setting": "[10]; at 11.0 µM", "result": 5, "unit": "%"}, {"measurement": "growth inhibition", "setting": "[10]; at 33.0 µM", "result": 55, "unit": "%"}, {"measurement": "growth inhibition", "setting": "[10]; [17]", "result": 53, "unit": "%"}, {"measurement": "growth inhibition", "setting": "[10]; at 50.0 µM", "result": "84.1% (active)"}, {"measurement": "growth inhibition", "setting": "[10]; at 100.0 µM", "result": "91% (active)"}, {"measurement": "growth inhibition", "setting": "[11]; at 1.2 µM", "result": -1, "unit": "%"}, {"measurement": "growth inhibition", "setting": "[11]; at 3.7 µM", "result": -2, "unit": "%"}, {"measurement": "growth inhibition", "setting": "[11]; at 11.0 µM", "result": 2, "unit": "%"}, {"measurement": "growth inhibition", "setting": "[11]; at 33.0 µM", "result": "76% (active)"}, {"measurement": "growth inhibition", "setting": "[11]; at 100.0 µM", "result": "94% (active)"}, {"measurement": "growth inhibition", "setting": "[12]; at 1.2 µM", "result": 0, "unit": "%"}, {"measurement": "growth inhibition", "setting": "[12]; at 3.7 µM", "result": 2, "unit": "%"}, {"measurement": "growth inhibition", "setting": "[12]; at 11.0 µM", "result": 8, "unit": "%"}, {"measurement": "growth inhibition", "setting": "[12]; at 33.0 µM", "result": 69, "unit": "%"}, {"measurement": "growth inhibition", "setting": "[12]; at 100.0 µM", "result": "95% (active)"}, {"measurement": "growth inhibition", "setting": "[13]; at 1.2 µM", "result": -8, "unit": "%"}, {"measurement": "growth inhibition", "setting": "[13]; at 3.7 µM", "result": 4, "unit": "%"}, {"measurement": "growth inhibition", "setting": "[13]; at 11.0 µM", "result": 14, "unit": "%"}, {"measurement": "growth inhibition", "setting": "[13]; at 33.0 µM", "result": "85% (active)"}, {"measurement": "growth inhibition", "setting": "[13]; at 100.0 µM", "result": "95% (active)"}, {"measurement": "growth inhibition", "setting": "[14]; [16]", "result": -2, "unit": "%"}, {"measurement": "growth inhibition", "setting": "[14]; [17]", "result": 28, "unit": "%"}, {"measurement": "growth inhibition", "setting": "[14]; at 50.0 µM", "result": 62.7, "unit": "%"}, {"measurement": "growth inhibition", "setting": "[15]; at 1.2 µM", "result": -2, "unit": "%"}, {"measurement": "growth inhibition", "setting": "[15]; at 3.7 µM", "result": 4, "unit": "%"}, {"measurement": "growth inhibition", "setting": "[15]; at 11.0 µM", "result": 24, "unit": "%"}, {"measurement": "growth inhibition", "setting": "[15]; at 33.0 µM", "result": "75% (active)"}, {"measurement": "growth inhibition", "setting": "[15]; at 100.0 µM", "result": "92% (active)"}]}]}
